The values below come from the supplement of paper PMC13380429.

Assay [1] deals with Vero E6 infected with SARS-CoV-2. The assay is described as follows: morphology score (similarity to uninfected cells); higher = more like uninfected cells. Particulars: 24 h.
Assay [2] has the same test system. The assay is described as follows: SARS-CoV-2 infection rate relative to infected DMSO; higher = more infection, active = 60 or less. Particulars: 24 h.

`CC(C)(C(=O)NCC(F)(F)C(F)(F)F)C(=O)N[C@@H]1C(=O)Nc2ccccc2-c2ccccc21` (10 µM) showed a morphology score in assay [1] of 0.217. For the same compound, the SARS-CoV-2 infection rate in assay [2] is 86% (inactive).

For `CN(C)C(=N)NCCC[C@H](N)C(=O)O` [asymmetrical-dimethylarginine] (10 µM), the morphology score in assay [1] worked out at 0.217. For the same compound, in assay [2], the SARS-CoV-2 infection rate was 95.5% (inactive).

Compound `O=C(N[C@@H](Cc1c[nH]c2ccccc12)C(=O)O)c1ccc(Cl)cc1` [benzotript] (10 µM) yielded a morphology score in assay [1] of -0.049. In assay [2], the SARS-CoV-2 infection rate was 104% (inactive).

With `CC(CN(C)C)C(C)(O)Cc1ccc(Cl)cc1` (stereo not drawn) [clobutinol] (10 µM), the morphology score in assay [1] is 0.00198. Also, in assay [2], the SARS-CoV-2 infection rate is 109% (inactive).

Consider `COc1cccc(N(C)C(=S)Oc2ccc3c(c2)CCCC3)n1` [liranaftate] (10 µM), for which the morphology score in assay [1] came to 0.341. In assay [2], the SARS-CoV-2 infection rate is 94% (inactive).

In assay [1], `COc1ccc(-c2cc(=O)c3c(O)cc(O[C@@H]4O[C@H](CO[C@@H]5O[C@@H](C)[C@H](O)[C@@H](O)[C@H]5O)[C@@H](O)[C@H](O)[C@H]4O)cc3o2)cc1O` [diosmin] (10 µM) came in with a morphology score of -0.119. In addition, in assay [2], the SARS-CoV-2 infection rate is 106% (inactive).

With `COCCCOc1cc(C[C@@H](C[C@H](N)[C@@H](O)C[C@H](C(=O)NCC(C)(C)C(N)=O)C(C)C)C(C)C)ccc1OC` [aliskiren-hemifumarate] (10 µM), in assay [1], the morphology score is -0.0367. In assay [2], the SARS-CoV-2 infection rate is 110% (inactive).

`C[C@@H](O)[C@H]1C(=O)N2C(C(=O)O)=C(S[C@@H]3CN[C@H](C(=O)N(C)C)C3)[C@H](C)[C@H]12` [meropenem] (10 µM) came in with a morphology score in assay [1] of 0.0366. Moreover, the SARS-CoV-2 infection rate in assay [2] is 104% (inactive).

`O=c1c(O)c(-c2ccc(O)cc2O)oc2cc(O)cc(O)c12` [morin] (10 µM) registered a morphology score in assay [1] of 0.0742. In addition, the SARS-CoV-2 infection rate in assay [2] is 108% (inactive).
